PubChem BioAssay (NCATS)
Results filed as inconclusive are left out. Active and inactive are the calls of the source. The call rests on the fitted dose curve; in most records, active means well fitted curve in the direction sought with a large enough effect; inconclusive means small, poorly fitted or top-dose-only effect, or another doubt; inactive means no such curve, though single readings can be large; an effect the other way counts as inactive or inconclusive.

Columns and labels:
[1] = qHTS for Inhibitors of Plasmodium falciparum (DD2) proliferation (AID 504314)
Summary of the method: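 SYBR Green DNA-fluorescence growth assay: infected RBCs at 0.3% parasitemia, 2.5% hematocrit, 72 h compound exposure, 37C, 5% CO2; overnight lysis with dye at RT; normalized to 0.29 uM artemisinin and vehicle.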

[2] = qHTS for Inhibitors of Plasmodium falciparum (7G8) proliferation (AID 504316); further: nearly all actives have a fitted effect of over 65% in size
Summary of the method: (§1)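 Parasite growth measured as SYBR Green DNA fluorescence (ex 485, em 535 nm) after overnight lysis following 72 h culture at 37 °C, 0.3% parasitemia, 2.5% hematocrit. Values normalized against DMSO and 0.29 uM artemisinin controls, with plate-stack correction.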

[3] = qHTS for Inhibitors of Plasmodium falciparum (CP250) proliferation (AID 504320)
Summary of the method: as §1

[4] = qHTS for Inhibitors of Plasmodium falciparum (HB3) proliferation (AID 504318); further: nearly all actives have a fitted effect of over 60% in size
Summary of the method: as §1

Measured: Potency
Potency means the concentration at half of the fitted maximal effect.

C[C@H]1Cc2c(-c3ccccc3)nc3c(c2CO1)CN(C(=O)C1CCCCC1)CC3
inactive: [1] | [2] | [3]

Cc1ccc(S(=O)(=O)N[C@@H]2COC(=O)[C@@H](C)COC(=O)CC=C[C@H]2C)cc1
inactive: [1] | [2] | [3]

COC(=O)CCCC1=CC2=CC(=O)C(C)(OC(=O)c3cccs3)C(=O)C2=CN1Cc1ccc2c(c1)OCO2 (configuration not stated)
inactive: [1] | [2] | [3]

CCCCC1=CC2=CC(=O)C(C)(OC(=O)CC)C(=O)C2=CN1CCN1CCOCC1 (configuration not stated)
inactive: [1] | [2] | [3]

Fc1ccccc1-c1nc(-c2ccccc2)oc1NC1CCCCC1
inactive: all assays above

COc1ccc(C2=CC3=C(Br)C(=O)C(C)(OC(=O)c4ccco4)C(=O)C3=CO2)cc1 (configuration not stated)
inactive: all assays above

C=CCOC(=O)N[C@H](C(C(=O)OC)=C(C)NCc1ccccc1)c1cccc(F)c1
inactive: [1] | [2] | [3]

CCCCC1=CC2=CC(=O)C(C)(OC(=O)CC)C(=O)C2=CN1CCCOC(C)C (configuration not stated)
inactive: [1] | [2] | [3]

COc1ccc(C2=CC3=C(Br)C(=O)C(C)(OC(=O)c4cnc5ccccc5n4)C(=O)C3=CO2)cc1 (configuration not stated)
inactive: all assays above

COC(=O)CCC(=O)OC1(C)C(=O)C2=CN(CCc3ccccn3)C(c3ccc(OC)cc3)=CC2=C(Br)C1=O (configuration not stated)
inactive: [1] | [2] | [3]

COC/C=C/C1=CC2=CC(=O)C(C)(OC(=O)c3cnc4ccccc4n3)C(=O)C2=CN1CC(C)C (configuration not stated)
inactive: [1] | [2] | [3]

CCOC(=O)CN1C(=O)NC(c2cccc(C(F)(F)F)c2)C(C(C)=O)=C1C (configuration not stated)
inactive: all assays above

C=CC1=C2C=C(C3CC3)N(CCCN(CC)CC)C=C2C(=O)C(C)(OC(=O)c2ccco2)C1=O (configuration not stated)
inactive: [1] | [2] | [3]

COC(=O)[C@H](Cc1ccccc1)NC(=O)O[C@@H]1C(=O)c2cc(OC)ccc2O[C@H]1c1cccc(OC)c1
inactive: all assays above

COC/C=C/C1=CC2=CC(=O)C(C)(OC(=O)c3cnc4ccccc4n3)C(=O)C2=CN1Cc1ccccc1 (configuration not stated)
inactive: all assays above

CC(C)OCCCN1C=C2C(=O)C(C)(OC(=O)CCc3ccccc3)C(=O)C=C2C=C1c1ccc(C#N)cc1 (configuration not stated)
inactive: [1] | [2] | [3]

CC[C@@H](C)CN1C(=O)N[C@@H](CCc2ccccc2)C(C(C)=O)=C1C
inactive: [1] | [2] | [3]

COC/C=C/C1=CC2=CC(=O)C(C)(OC(=O)c3cnc4ccccc4n3)C(=O)C2=CN1CCc1c[nH]c2ccccc12 (configuration not stated)
inactive: [1] | [2] | [3]

COc1ccc(-c2nc3c(c4c2C[C@H](c2ccccc2)OC4)CN(S(=O)(=O)c2ccc4c(c2)OCCN4C)CC3)c(C)c1
inactive: [1] | [2] | [3]

CCN1C(=O)N[C@@H](c2ccc(Br)cc2)C(C(C)=O)=C1C
inactive: [1] | [2] | [3]

COC(=O)CCC(=O)OC1(C)C(=O)C=C2C=C(C3CC3)N(CCCCO)C=C2C1=O (configuration not stated)
inactive: [1] | [2] | [3]

CCCCC1=CC2=C(c3ccco3)C(=O)C(C)(OC(=O)c3ccc(OC)cc3)C(=O)C2=CN1C1CC1 (configuration not stated)
inactive: all assays above

CCCCc1nc2c(c3c1C[C@H](C)OC3)CN(C(=O)Nc1ccc(OC)cc1)CC2
inactive: [1] | [2] | [3]

CCCCc1nc2c(c3c1C[C@H](C)OC3)CN(C(=O)COC)CC2
inactive: all assays above

COC(=O)C1=C(C)N(Cc2ccccc2)C(=O)N[C@H]1CCc1ccccc1
inactive: all assays above

Cc1ccccc1Nc1oc(-c2ccccc2)nc1-c1ccc(C(F)(F)F)cc1
inactive: all assays above

COC(=O)C1=C(C(=O)OC)[C@@H]2Nc3ccccc3[C@@]23C[C@@H](C(=O)OC)N(C(=O)NC2CCCC2)C3=N1
inactive: all assays above

CCCCC1=CC2=CC(=O)C(C)(OC(=O)CC)C(=O)C2=CN1Cc1ccc(OC)cc1 (configuration not stated)
inactive: all assays above

COCCN1C(=O)N(C)[C@@H](c2ccccc2)C(C(C)=O)=C1C
inactive: all assays above

CCOC(=O)CN1C(=O)N[C@@H](c2cccs2)C(C(C)=O)=C1C
inactive: all assays above

COC(=O)C1=C(C(=O)OC)[C@@H]2N(C)c3ccc(OC)cc3[C@@]23C[C@@H](C(=O)OC)N=C3N1
inactive: all assays above

CCN1C(=O)N[C@@H](c2cccc(C(F)(F)F)c2)[C@H](C(=O)OC)[C@H]1C
inactive: all assays above

CCCCc1nc2c(c3c1C[C@H](C)OC3)CN(S(=O)(=O)c1ccc(C#N)cc1)CC2
inactive: all assays above

COCCN1C=C2C(=O)C(C)(OC(=O)CCC(=O)OC)C(=O)C(Br)=C2C=C1c1ccc(OC)cc1 (configuration not stated)
inactive: [1] | [2] | [3]

CCOC(=O)CN1C(=O)N[C@@H](c2cccc(F)c2)C(C(=O)OC)=C1C
inactive: [1] | [2] | [3]

CCO[C@H](c1cc(OC)cc([N+](=O)[O-])c1OC)[C@H](C)C=CCC(=O)OC
inactive: all assays above

COCCN1C(=O)N[C@@H](c2ccco2)C(C(=O)OC)=C1C
inactive: all assays above

COC/C=C/C1=CC2=CC(=O)C(C)(OC(=O)c3cnc4ccccc4n3)C(=O)C2=CN1CCCOC(C)C (configuration not stated)
inactive: [1] | [2]

FC(F)(F)c1cc(NC(=S)NC23CC4CC(CC(C4)C2)C3)cc(C(F)(F)F)c1
active: [1] 753 nM | [2] 601 nM | [4] 478 nM | [3] 849 nM

CC1(OC(=O)CCc2ccccc2)C(=O)C=C2C=C3CCCN3C=C2C1=O (configuration not stated)
inactive: all assays above

CCOC(=O)CN1C(=O)N[C@@H](CCc2ccccc2)C(C(C)=O)=C1C
inactive: [1] | [2] | [3]

COC(=O)C1=C(C(=O)OC)[C@@H]2N(Cc3ccccc3)c3ccccc3[C@@]23C[C@@H](C(=O)OC)N(C(C)=O)C3=N1
inactive: all assays above
